Among all 370,000 compounds or so, about 4,700 (1.3%) were called active.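 Rule for the calls: active = inhibition above the plate cutoff, the mean of all test compounds on that plate plus 3 SD (cut at about 35% in these data); inactive = the rest.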 Many of the other results were omitted from the sample, so actives are more common in it than they were.
assay: small molecules binding CAG repeat RNA – biochemical, fluorescence, primary screen (AID 651821); conditions: r(CAG) RNA repeat, TO-PRO-1 dye displacement fluorescence; at 3 µM; hits give high values;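 note: 0% = DMSO alone and 100% = 100 µM mitoxantrone as full dye displacement; higher means more dye released from RNA so lower well fluorescence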

SMILES	inhibition
COc1ccc(NS(=O)(=O)c2cc(C(=O)Nc3ccccc3C(=O)O)ccc2C)cc1	74.6% (active)
CCCCN1CCN(C(=O)c2ccc3c(c2)NC(=O)C(C)(C)O3)CC1	-0.58% (inactive)
C=CCSc1nnc2c(n1)-c1cccc3cccc-2c13	7.81% (inactive)
COc1ccc(CN2C(=O)C(C)S/C2=N/N=C/c2ccco2)cc1 (stereo not drawn)	0.84% (inactive)
CCn1cc(C(=O)NCC2COc3ccccc3O2)c2cc(OC)c(OC)cc2c1=O (stereo not drawn)	53.3% (active)
N#Cc1c(-c2ccc(Cl)cc2)c2c([nH]c1=S)CCCC2	17.9% (inactive)
CN(Cc1ccccc1)S(=O)(=O)c1nnc(NC(=O)c2ccccc2F)s1	54.3% (active)
O=C(Nc1c(-c2ccccc2)nc2c(Br)cc(Br)cn12)c1ccco1	7.88% (inactive)
O=C(CSCc1ccc([N+](=O)[O-])cc1)NCCSCc1ccccc1	-2.49% (inactive)
Cc1cc(C)cc(Oc2c(C(F)(F)F)oc3cc(OCC(=O)O)ccc3c2=O)c1	44.4% (active)
CCCc1cc(=O)[nH]c(SCC(=O)N2C(C)CCCC2C)n1 (stereo not drawn)	-1.93% (inactive)
CCOc1ccc(Br)cc1S(=O)(=O)Nc1ccc(S(=O)(=O)Nc2cc(C)on2)cc1	14.9% (inactive)
C=CCCC(=O)Nc1nc(C)c(-c2csc(Nc3ccc(Cl)cc3)n2)s1	31.7% (inactive)
COC(=O)c1sccc1NS(=O)(=O)c1ccc(F)cc1F	1.91% (inactive)
Cc1c(C)c2c(OCC(=O)N[C@@H](C(=O)O)c3ccccc3)cc3c(c2oc1=O)CCC(C)(C)O3	41.1% (active)
CCN(CC)C(=O)CC[C@H]1CC[C@]2(CCCN(Cc3ccc(Cl)cc3)C2)O1	-2.21% (inactive)
O=C(CSc1nc2ccccc2s1)N=Nc1c(O)[nH]c2ccccc12	10.6% (inactive)
Cc1ccccc1CN1CCCCC(NC(=O)Nc2ccccc2F)C1=O (stereo not drawn)	4.44% (inactive)
CN1[C@H](Cc2ccccc2)COc2cccc(N3CCSCC3)c2S1(=O)=O	4.7% (inactive)
COC(=O)Cc1csc(Nc2c(C)n(C)n(-c3ccccc3)c2=O)n1	3.58% (inactive)

SMILES	inhibition
O=c1oc2ccccc2cc1-c1csc(Nc2ccc(O)cc2)n1	38.9% (active)
Cc1ccc(CSc2nc(-c3ccccc3)c(C#N)c(=O)[nH]2)cc1	84.2% (active)
Cc1cc(NS(=O)(=O)c2ccc(NC(=O)C(C)Oc3cccc(C)c3C)cc2)nc(C)n1 (stereo not drawn)	18.4% (inactive)
CCOc1ccc(C(=O)Nc2ccc(S(=O)(=O)Nc3cc(C)on3)cc2)cc1	39.1% (active)
COC(=O)[C@]12C[C@H](CC(=O)NCc3cccs3)C(=O)N(CCc3ccc(OC)c(OC)c3)C1=C[C@H](C(C)C)O[C@@H]2C1CC1	3.01% (inactive)
Cc1ccc(-c2nnc(SCC(=O)N/N=C/c3cccs3)n2-c2ccc(C)cc2)cc1	2.97% (inactive)
CCCCCCC(=O)Nc1nc(C)c(-c2csc(Nc3cc(Cl)ccc3OC)n2)s1	41.8% (active)
O=C(Nc1ccc(S(=O)(=O)Nc2ncccn2)cc1)c1cncc(Br)c1	-0.76% (inactive)
O=S1(=O)c2ccc(Br)cc2OC[C@@H](Cc2ccccc2)N1Cc1cn(Cc2ccco2)nn1	4.58% (inactive)
Cc1c[nH]c2cccc(-c3ccc(Cl)cc3)c12	1.17% (inactive)
COC(=O)[C@]12C[C@H](CC(=O)NCc3ccccc3)C(=O)N(CCc3ccc(OC)c(OC)c3)C1=C[C@H](C(C)(C)C)O[C@@H]2C	-2.21% (inactive)
Cn1c2c(c(=O)n(C)c1=O)CN(Cc1ccco1)CN2	-0.1% (inactive)
CCCCNC(=O)C[C@H]1C[C@@]2(C(=O)OC)C(=C[C@H](COCc3ccccc3)O[C@@H]2C)N(Cc2ccc(Cl)cc2Cl)C1=O	8.58% (inactive)
Cc1ccc(NC(=O)CSc2nc(CSc3ccc(C)cc3)cc(=O)[nH]2)cc1	45.1% (active)
CCOC(=O)C1=CC[C@@H](c2ccccc2)N(S(=O)(=O)c2ccc(C)cc2)[C@H]1c1cccc(OC)c1	7.08% (inactive)
COCCNC(=O)Nc1ccc2nc(-c3ccco3)c(-c3ccco3)nc2c1	69.7% (active)
O=C(/C=C/Nc1ccc(S(=O)(=O)Nc2cnc3ccccc3n2)cc1)c1cccnc1	5.52% (inactive)
O=C(Nn1c(SCc2ccc([N+](=O)[O-])cc2)nc2ccccc2c1=O)c1ccc(F)cc1	25.7% (inactive)
Cc1nc(NC(=O)C(C)(C)C)sc1[N+](=O)[O-]	2.08% (inactive)
CC1CCN(S(=O)(=O)c2nnc(NC(=O)COc3ccccc3F)s2)CC1	8.39% (inactive)

SMILES	inhibition
CCOC(=O)[C@]12CCCC=C1N(CCCOC)C(=O)[C@@H]2CC(=O)N1CCOCC1	0.28% (inactive)
O=C(Nc1cccc(F)c1)c1coc(=O)c(Br)c1	1.62% (inactive)
CS(=O)(=O)c1ccccc1C(=O)Nc1ccc2sccc2c1	2.53% (inactive)
CCCCC(NC(=O)c1cccc(Br)c1)C(=O)O (stereo not drawn)	0.46% (inactive)
CC(=O)Nc1cnc(-c2ccc(O)cc2C)cn1	1.38% (inactive)
Cc1ccc(NC(=O)CCNC(=O)c2ccc([N+](=O)[O-])cc2)cc1S(=O)(=O)N1CCOCC1	1.24% (inactive)
COCCN(Cc1ccccc1)C(=O)Cc1ccc(S(=O)(=O)N2CCOCC2)s1	0.74% (inactive)
Cc1cccc(N=Nc2c(O)[nH]c3ccc(F)cc23)c1	17.5% (inactive)
O=C(O)c1cccc(NC(=O)c2cc(-c3cccc(Cl)c3)nc3ccccc23)c1	49.4% (active)
COc1ccc(COC(=O)NC(C(=O)O)c2ccccc2)cc1 (stereo not drawn)	41.2% (active)
O=C(COc1ccc2c3c(c(=O)oc2c1)CCC3)NC1CCCCC1	-4.24% (inactive)
O=C(CSc1nc2ccccc2n1Cc1ccccc1)NNC(=S)Nc1ccccc1	31.7% (inactive)
Cc1ccc(C(=O)COC(=O)c2cccc(N3C(=O)c4c(C)nc5ccccc5c4C3=O)c2)cc1C	8.76% (inactive)
COC(=O)[C@]12C[C@H](CC(=O)N3CCN(C(=O)C4CC4)CC3)C(=O)N(CCC3=CCCCC3)C1=C[C@H](C(C)C)O[C@@H]2C1CC1	3.85% (inactive)
Cc1ccc(Nc2nc(CSc3nnnn3-c3ccccc3)cc(=O)[nH]2)cc1	46.6% (active)
CCOC(=O)[C@]12CCCC3=C1N(CCC3)C(=O)[C@@H](CC(=O)N1CCSCC1)C2	-0.18% (inactive)
O=C(CN1CCN(C(=O)c2ccco2)CC1)Nc1ccc2c(c1)OCO2	0.64% (inactive)
COc1ccc(-c2cc(C(=O)NC(C(=O)O)C(C)C)c(C)o2)cc1OC (stereo not drawn)	6.76% (inactive)

— PubChem BioAssay AID651821 (The Scripps Research Institute Molecular Screening Center, 2012)
